# How the values were obtained:
# Experiment in all cases: DAPPL (digital affinity profiling via proximity ligation, sequencing); 10 mM Tris-HCl pH 7.5, 50 mM NaCl, 1 mM DTT, 4% glycerol, room temperature, 30 min; GST-TFs on glutathione beads, 16-mer random dsDNA library, 0.1% formaldehyde crosslink after washing; high values mean tight binding
# FLI1 = molecular target: T1, FLI1 (Homo sapiens, UniProt Q01543 1-452); settings: protein: recombinant; tags: N-terminal GST; dsDNA, one strand shown
# T1 sequence: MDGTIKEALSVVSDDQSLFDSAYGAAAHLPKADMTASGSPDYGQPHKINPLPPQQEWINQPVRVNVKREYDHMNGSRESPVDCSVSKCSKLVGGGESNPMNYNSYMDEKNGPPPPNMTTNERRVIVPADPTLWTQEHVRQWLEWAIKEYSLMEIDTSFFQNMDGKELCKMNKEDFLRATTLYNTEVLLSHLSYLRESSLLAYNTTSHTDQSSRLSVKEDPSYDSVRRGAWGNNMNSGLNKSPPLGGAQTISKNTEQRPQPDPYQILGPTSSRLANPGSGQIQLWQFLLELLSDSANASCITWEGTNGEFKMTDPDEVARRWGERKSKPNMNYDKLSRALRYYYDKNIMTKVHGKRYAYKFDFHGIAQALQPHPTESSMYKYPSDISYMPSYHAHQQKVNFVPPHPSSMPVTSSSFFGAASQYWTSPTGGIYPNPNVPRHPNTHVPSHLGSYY
# Summary of the method: (§1)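 A tag-only sample was pooled with DNA-barcoded human transcription factors that had been expressed in yeast as GST fusions and captured on glutathione beads. The pools were incubated for 30 min at room temperature with 200 nmole of a random double-stranded 16-mer DNA library in Tris/NaCl/DTT/glycerol buffer, then washed, crosslinked with 0.1% formaldehyde, proximity-ligated (BsaI/T4 ligase, 1 h, 37 °C), PCR-amplified and sequenced on an Illumina NextSeq500. Binding signal is each hexamer's read frequency for a factor divided by its frequency for the tag-only sample.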
# ELK1 = molecular target: T2, ELK1 (Homo sapiens, UniProt P19419 1-428); settings: protein: recombinant; tags: N-terminal GST; dsDNA, one strand shown
# T2 sequence: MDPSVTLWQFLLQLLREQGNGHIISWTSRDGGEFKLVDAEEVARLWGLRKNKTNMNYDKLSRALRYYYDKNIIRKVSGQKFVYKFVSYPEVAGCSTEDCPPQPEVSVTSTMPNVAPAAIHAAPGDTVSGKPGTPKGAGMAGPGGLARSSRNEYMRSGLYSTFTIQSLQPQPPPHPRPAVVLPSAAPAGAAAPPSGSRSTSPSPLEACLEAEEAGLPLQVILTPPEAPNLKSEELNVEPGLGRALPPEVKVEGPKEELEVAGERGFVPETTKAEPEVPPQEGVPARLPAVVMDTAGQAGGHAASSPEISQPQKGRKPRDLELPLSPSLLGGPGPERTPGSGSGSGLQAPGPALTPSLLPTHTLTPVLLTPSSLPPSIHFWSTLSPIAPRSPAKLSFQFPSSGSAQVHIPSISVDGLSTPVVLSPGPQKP
# Summary of the method: as §1
# GABPA = molecular target: T3, GABPA (Homo sapiens, UniProt Q06546 1-454); settings: protein: recombinant; tags: N-terminal GST; dsDNA, one strand shown
# T3 sequence: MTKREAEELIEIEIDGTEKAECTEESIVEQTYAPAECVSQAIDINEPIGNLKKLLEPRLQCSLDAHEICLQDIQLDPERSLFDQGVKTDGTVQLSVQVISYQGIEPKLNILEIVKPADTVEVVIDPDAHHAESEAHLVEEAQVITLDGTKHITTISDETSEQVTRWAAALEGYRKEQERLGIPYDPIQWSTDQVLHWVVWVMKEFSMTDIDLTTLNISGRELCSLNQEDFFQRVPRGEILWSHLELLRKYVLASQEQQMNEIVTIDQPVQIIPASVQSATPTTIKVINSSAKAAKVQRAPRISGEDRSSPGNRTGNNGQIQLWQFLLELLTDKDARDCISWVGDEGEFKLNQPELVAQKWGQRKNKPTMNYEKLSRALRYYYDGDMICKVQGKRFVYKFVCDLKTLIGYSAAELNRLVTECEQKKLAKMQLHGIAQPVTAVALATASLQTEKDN
# Summary of the method: as §1
# ERG = molecular target: T4, ERG (Homo sapiens, UniProt P11308 1-479); settings: protein: recombinant; tags: N-terminal GST; dsDNA, one strand shown
# T4 sequence: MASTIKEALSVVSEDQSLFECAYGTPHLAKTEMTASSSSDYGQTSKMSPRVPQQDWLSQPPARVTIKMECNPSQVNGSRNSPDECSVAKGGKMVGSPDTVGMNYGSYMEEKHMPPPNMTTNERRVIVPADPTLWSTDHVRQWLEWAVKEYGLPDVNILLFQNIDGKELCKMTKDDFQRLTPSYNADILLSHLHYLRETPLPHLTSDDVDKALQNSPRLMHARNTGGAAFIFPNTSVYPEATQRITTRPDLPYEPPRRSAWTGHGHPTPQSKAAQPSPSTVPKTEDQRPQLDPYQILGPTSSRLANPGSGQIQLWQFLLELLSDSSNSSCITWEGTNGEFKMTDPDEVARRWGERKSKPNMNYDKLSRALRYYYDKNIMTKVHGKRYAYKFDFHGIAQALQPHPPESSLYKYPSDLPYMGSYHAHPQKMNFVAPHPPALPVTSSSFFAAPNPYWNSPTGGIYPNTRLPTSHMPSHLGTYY
# Summary of the method: as §1
# ELF1 = ELF1 (Homo sapiens, UniProt P32519 1-619); settings: protein: recombinant; tags: N-terminal GST; dsDNA, one strand shown
# Chain of ELF1 (P32519 whole entry): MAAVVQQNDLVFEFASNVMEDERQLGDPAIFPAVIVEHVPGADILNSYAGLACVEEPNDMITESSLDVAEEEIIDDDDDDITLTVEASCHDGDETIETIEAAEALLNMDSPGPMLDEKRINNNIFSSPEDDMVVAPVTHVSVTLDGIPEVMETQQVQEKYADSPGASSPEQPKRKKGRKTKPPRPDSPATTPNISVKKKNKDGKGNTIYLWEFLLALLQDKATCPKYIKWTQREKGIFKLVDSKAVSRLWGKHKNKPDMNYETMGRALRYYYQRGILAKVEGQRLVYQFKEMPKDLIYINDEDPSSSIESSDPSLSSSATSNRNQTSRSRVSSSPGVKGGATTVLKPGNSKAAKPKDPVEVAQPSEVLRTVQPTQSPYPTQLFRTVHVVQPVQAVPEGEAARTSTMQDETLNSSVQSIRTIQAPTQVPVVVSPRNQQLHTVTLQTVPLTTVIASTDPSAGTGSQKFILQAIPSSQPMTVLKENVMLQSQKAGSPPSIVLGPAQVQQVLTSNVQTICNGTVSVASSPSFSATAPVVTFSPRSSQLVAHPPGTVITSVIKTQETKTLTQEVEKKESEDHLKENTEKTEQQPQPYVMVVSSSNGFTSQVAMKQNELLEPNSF
# Summary of the method: as §1
# EHF = molecular target: T5, EHF (Homo sapiens, UniProt Q9NZC4 1-300); settings: protein: recombinant; tags: N-terminal GST; dsDNA, one strand shown
# T5 sequence: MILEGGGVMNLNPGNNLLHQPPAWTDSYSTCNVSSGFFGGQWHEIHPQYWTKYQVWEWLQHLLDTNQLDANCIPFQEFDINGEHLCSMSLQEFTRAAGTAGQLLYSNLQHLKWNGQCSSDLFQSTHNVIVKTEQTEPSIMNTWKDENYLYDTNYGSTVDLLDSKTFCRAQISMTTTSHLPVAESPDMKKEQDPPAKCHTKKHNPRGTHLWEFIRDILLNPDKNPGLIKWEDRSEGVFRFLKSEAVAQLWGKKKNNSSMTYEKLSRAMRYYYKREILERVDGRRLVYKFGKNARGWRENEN
# Summary of the method: as §1
# SPI1 = SPI1 (Homo sapiens, UniProt P17947 1-270); settings: protein: recombinant; tags: N-terminal GST; dsDNA, one strand shown
# Summary of the method: as §1
# SPIB = SPIB (Homo sapiens, UniProt Q01892 1-262); settings: protein: recombinant; tags: N-terminal GST; dsDNA, one strand shown
# Chain of SPIB (Q01892 whole entry): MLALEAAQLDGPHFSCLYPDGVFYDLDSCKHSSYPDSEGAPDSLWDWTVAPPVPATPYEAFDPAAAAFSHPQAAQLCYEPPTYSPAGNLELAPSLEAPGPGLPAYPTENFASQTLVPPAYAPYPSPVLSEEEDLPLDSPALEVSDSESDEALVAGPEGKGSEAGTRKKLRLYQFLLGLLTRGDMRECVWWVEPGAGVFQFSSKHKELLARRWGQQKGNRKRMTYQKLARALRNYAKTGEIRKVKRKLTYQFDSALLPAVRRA
# Summary of the method: as §1
# ELK3 = molecular target: T6, ELK3 (Homo sapiens, UniProt P41970 1-407); settings: protein: recombinant; tags: N-terminal GST; dsDNA, one strand shown
# T6 sequence: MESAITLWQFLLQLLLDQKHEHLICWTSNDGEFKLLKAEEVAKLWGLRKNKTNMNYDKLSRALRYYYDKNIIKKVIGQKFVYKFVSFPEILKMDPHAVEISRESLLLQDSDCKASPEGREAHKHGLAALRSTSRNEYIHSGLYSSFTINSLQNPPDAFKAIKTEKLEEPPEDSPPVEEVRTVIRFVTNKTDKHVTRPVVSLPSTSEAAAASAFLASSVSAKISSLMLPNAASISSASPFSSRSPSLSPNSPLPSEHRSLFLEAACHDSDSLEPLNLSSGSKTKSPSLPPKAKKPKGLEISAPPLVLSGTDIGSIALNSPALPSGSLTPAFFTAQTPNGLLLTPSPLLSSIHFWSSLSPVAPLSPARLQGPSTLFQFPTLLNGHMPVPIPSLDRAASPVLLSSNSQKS
# Summary of the method: as §1
# FEV = molecular target: T7, FEV (Homo sapiens, UniProt Q99581 1-238); settings: protein: recombinant; tags: N-terminal GST; dsDNA, one strand shown
# T7 sequence: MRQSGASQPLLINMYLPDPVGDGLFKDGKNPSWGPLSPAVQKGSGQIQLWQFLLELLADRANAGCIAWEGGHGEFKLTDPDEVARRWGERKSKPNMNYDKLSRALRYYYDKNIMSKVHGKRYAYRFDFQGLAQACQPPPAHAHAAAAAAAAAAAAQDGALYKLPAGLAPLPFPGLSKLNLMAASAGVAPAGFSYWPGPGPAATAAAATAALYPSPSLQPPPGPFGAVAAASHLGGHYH
# Summary of the method: as §1
# ETV5 = ETV5 (Homo sapiens, UniProt P41161 1-510); settings: protein: recombinant; tags: N-terminal GST; dsDNA, one strand shown
# Chain of ETV5 (P41161 whole entry): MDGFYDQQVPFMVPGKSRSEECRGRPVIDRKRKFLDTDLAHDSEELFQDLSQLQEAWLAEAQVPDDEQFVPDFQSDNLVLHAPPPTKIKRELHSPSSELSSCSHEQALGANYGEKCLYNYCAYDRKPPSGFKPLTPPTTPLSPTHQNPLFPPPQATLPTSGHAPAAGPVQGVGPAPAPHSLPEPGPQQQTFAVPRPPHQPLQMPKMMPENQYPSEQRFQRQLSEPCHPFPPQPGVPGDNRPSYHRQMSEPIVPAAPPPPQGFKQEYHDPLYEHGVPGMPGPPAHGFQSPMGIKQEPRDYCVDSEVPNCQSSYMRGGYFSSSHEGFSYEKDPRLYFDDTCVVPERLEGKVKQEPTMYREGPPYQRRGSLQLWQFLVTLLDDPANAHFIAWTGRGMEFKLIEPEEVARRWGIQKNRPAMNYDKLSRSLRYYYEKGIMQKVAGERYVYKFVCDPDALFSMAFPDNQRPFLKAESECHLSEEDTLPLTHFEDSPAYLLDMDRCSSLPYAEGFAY
# Summary of the method: as §1
# HSF1 = HSF1 (Homo sapiens, UniProt Q00613 1-529); settings: protein: recombinant; tags: N-terminal GST; chain copies: 3; dsDNA, one strand shown
# Chain of HSF1 (Q00613 whole entry): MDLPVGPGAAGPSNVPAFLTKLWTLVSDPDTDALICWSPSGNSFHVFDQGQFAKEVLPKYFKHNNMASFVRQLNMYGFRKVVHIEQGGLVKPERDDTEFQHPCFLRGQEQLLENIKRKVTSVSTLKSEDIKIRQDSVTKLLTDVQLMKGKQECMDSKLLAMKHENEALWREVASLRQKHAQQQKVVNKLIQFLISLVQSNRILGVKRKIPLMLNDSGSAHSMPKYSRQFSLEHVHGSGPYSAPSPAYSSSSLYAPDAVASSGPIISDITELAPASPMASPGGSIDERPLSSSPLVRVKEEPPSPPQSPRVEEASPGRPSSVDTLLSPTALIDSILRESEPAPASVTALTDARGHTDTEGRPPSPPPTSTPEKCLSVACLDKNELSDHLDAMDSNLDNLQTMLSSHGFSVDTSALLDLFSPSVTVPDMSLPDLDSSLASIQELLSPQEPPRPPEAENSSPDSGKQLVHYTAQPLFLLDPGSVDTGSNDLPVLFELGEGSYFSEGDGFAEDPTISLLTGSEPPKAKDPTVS
# Summary of the method: as §1
# SPIC = molecular target: T8, SPIC (Homo sapiens, UniProt Q8N5J4 1-248); settings: protein: recombinant; tags: N-terminal GST; dsDNA, one strand shown
# T8 sequence: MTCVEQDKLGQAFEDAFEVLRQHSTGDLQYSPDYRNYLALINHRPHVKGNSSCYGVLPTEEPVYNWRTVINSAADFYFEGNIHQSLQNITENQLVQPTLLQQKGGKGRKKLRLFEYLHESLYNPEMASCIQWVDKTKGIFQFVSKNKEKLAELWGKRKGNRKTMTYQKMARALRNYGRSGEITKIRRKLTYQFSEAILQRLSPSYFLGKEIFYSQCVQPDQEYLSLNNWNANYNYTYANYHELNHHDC
# Summary of the method: as §1
# ELF4 = ELF4 (Homo sapiens, UniProt Q99607 1-663); settings: protein: recombinant; tags: N-terminal GST; dsDNA, one strand shown
# Chain of ELF4 (Q99607 whole entry): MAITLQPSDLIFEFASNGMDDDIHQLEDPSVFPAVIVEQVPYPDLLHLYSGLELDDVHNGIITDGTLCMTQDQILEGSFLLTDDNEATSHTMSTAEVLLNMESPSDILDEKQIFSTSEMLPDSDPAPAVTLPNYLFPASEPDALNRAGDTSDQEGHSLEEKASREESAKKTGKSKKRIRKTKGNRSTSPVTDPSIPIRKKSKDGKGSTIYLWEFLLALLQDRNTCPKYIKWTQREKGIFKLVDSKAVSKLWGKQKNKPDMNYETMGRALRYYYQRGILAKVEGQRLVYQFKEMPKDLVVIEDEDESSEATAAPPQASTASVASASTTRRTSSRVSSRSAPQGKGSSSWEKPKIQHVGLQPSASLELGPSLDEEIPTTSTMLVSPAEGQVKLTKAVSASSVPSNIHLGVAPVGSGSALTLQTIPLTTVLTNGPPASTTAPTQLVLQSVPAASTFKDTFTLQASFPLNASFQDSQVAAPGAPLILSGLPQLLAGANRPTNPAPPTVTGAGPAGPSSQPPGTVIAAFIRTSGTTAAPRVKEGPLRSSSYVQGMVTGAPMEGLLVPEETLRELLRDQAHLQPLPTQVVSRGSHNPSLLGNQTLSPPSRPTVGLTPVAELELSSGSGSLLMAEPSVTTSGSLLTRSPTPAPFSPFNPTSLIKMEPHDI
# Summary of the method: as §1
# ELK4 = molecular target: T9, ELK4 (Homo sapiens, UniProt P28324-2 1-405); settings: protein: recombinant; tags: N-terminal GST; dsDNA, one strand shown
# T9 sequence: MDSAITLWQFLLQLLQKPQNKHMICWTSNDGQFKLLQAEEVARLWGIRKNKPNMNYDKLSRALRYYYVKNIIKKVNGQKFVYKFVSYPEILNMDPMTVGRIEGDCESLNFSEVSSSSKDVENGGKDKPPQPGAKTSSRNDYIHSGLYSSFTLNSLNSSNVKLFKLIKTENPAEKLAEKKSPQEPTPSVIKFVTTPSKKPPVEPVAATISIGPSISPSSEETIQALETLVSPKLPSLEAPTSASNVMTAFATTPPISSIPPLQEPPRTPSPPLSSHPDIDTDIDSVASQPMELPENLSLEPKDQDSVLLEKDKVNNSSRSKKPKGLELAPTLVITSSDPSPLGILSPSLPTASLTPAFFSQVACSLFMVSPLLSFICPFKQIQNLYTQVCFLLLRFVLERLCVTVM
# Summary of the method: as §1
# ETV2 = molecular target: T10, ETV2 (Homo sapiens, UniProt O00321 1-342); settings: protein: recombinant; tags: N-terminal GST; dsDNA, one strand shown
# T10 sequence: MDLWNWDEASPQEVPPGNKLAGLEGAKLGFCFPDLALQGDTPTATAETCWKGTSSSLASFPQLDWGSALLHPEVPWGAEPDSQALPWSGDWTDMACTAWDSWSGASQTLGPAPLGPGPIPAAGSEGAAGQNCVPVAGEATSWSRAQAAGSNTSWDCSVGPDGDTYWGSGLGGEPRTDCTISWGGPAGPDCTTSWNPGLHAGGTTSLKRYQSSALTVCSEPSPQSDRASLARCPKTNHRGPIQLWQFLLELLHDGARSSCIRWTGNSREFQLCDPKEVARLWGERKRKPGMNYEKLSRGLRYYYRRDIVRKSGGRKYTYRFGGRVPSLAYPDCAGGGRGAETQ
# Summary of the method: as §1
# ELF3 = molecular target: T11, ELF3 (Homo sapiens, UniProt P78545 1-371); settings: protein: recombinant; tags: N-terminal GST; dsDNA, one strand shown
# T11 sequence: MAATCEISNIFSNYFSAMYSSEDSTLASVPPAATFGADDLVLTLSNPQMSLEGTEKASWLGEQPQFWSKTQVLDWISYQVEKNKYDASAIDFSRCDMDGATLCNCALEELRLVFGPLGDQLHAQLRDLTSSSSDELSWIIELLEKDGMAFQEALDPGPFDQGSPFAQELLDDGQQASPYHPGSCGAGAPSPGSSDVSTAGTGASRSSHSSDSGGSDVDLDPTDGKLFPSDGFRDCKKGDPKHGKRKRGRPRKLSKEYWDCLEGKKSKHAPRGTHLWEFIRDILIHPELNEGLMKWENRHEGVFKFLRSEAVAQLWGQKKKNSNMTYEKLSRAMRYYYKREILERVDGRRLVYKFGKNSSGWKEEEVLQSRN
# Summary of the method: as §1
# CRX = CRX (Homo sapiens, UniProt O43186 1-299); settings: protein: recombinant; tags: N-terminal GST; dsDNA, one strand shown
# Chain of CRX (O43186 whole entry): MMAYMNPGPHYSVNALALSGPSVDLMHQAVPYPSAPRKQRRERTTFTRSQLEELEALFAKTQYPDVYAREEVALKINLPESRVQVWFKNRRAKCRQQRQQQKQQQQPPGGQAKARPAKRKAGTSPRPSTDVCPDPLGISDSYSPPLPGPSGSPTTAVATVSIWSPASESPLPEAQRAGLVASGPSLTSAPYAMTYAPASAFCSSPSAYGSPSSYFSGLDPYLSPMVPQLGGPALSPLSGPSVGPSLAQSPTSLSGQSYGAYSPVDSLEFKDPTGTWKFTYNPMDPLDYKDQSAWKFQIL
# Summary of the method: as §1
# ETV1 = ETV1 (Homo sapiens, UniProt P50549 1-477); settings: protein: recombinant; tags: N-terminal GST; dsDNA, one strand shown
# Chain of ETV1 (P50549 whole entry): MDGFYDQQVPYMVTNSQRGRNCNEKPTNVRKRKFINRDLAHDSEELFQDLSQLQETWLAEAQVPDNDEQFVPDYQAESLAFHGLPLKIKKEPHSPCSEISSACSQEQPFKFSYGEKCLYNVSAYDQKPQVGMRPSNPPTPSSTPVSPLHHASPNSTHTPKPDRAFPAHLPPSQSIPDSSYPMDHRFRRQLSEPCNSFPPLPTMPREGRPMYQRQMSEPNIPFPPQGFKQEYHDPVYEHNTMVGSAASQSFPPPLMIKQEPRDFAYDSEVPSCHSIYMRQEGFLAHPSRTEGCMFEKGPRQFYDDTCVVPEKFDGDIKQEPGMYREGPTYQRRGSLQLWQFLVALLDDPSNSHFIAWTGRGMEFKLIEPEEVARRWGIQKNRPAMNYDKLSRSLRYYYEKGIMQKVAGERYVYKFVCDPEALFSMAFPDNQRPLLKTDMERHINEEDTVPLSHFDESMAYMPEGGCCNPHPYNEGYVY
# Summary of the method: as §1
sequence,measurement,setting,value
GCTCAC,binding signal,FLI1,"1.37 fold enrichment (6-mer frequency, TF over GST control)"
same,binding signal,ELK1,"1.51 fold enrichment (6-mer frequency, TF over GST control)"
same,binding signal,GABPA,"1.65 fold enrichment (6-mer frequency, TF over GST control)"
same,binding signal,ERG,"1.51 fold enrichment (6-mer frequency, TF over GST control)"
same,binding signal,ELF1,"1.49 fold enrichment (6-mer frequency, TF over GST control)"
same,binding signal,EHF,"1.51 fold enrichment (6-mer frequency, TF over GST control)"
same,binding signal,SPI1,"1.41 fold enrichment (6-mer frequency, TF over GST control)"
same,binding signal,SPIB,"1.44 fold enrichment (6-mer frequency, TF over GST control)"
same,binding signal,ELK3,"1.32 fold enrichment (6-mer frequency, TF over GST control)"
same,binding signal,FEV,"1.54 fold enrichment (6-mer frequency, TF over GST control)"
same,binding signal,ETV5,"1.47 fold enrichment (6-mer frequency, TF over GST control)"
same,binding signal,HSF1,"1.22 fold enrichment (6-mer frequency, TF over GST control)"
same,binding signal,SPIC,"1.32 fold enrichment (6-mer frequency, TF over GST control)"
same,binding signal,ELF4,"1.53 fold enrichment (6-mer frequency, TF over GST control)"
same,binding signal,ELK4,"1.53 fold enrichment (6-mer frequency, TF over GST control)"
same,binding signal,ETV2,"1.63 fold enrichment (6-mer frequency, TF over GST control)"
same,binding signal,ELF3,"1.49 fold enrichment (6-mer frequency, TF over GST control)"
same,binding signal,CRX,"1.37 fold enrichment (6-mer frequency, TF over GST control)"
same,binding signal,ETV1,"1.37 fold enrichment (6-mer frequency, TF over GST control)"
